Measured values taken from the OligoGym collection.

Biological target: CTSH
Experiment: pooled miR-30 sensor sort-seq; sequence = guide strand
Conditions: shRNA
Note: reference of the scale not given here.

Sequence | sensor-assay potency score (higher = more potent)
TTATCTGGAGTTTTATGGCAGG | -0.729
TTCTATACATCATGAAGTCCTG | -0.782
TATATGTGGAAAGTAGCCCTTC | 0.309
TCTATACATCATGAAGTCCTGA | 0.44
TTCTCCATACCCAACAGCCAGT | -1.28
TACATCCTTGACAAAGCCGATG | -1.28
TTACGGTGCTTAGACATCCATG | -1.04
TACTGTAGGTCTTACGGTGCTT | -0.0767
TTAGACATCCATGACTTGAAGT | -0.899
TTTTATGGCAGGAAGTACTGGA | 0.401
AAGGACAGCATCTTTCCGGTTG | 0.018

Biological target: CUZD1
Experiment: as above
Conditions: shRNA

Sequence | sensor-assay potency score (higher = more potent)
TTTGTATTACATCATCTTCTGT | -0.716
TTTAGTTGCAAGTTATTCCCAT | 0.389
TTTGCTTATAATAACTCTCATC | -0.82
TATATGAAGAAATGTCTCGTTT | -0.417
TTTGACTTTGTATTACATCATC | -1.5
TTCTGATTGTACCACATCCATT | -1.82
TTGTATTACATCATCTTCTGTT | 0.486
TTACACTGCAGATACACAGAGC | -0.444
TTGATTAGGTCGTAGGTTGGAG | 0.0207
TTGAAGTTTAGTTTTATCTTGT | 0.539
TATCTTGTAATCTTTCTCCACT | -0.514
AAATACAGGAACATAGTCGTTT | 0.0357

Biological target: CWF19L2
Experiment: as above
Conditions: shRNA

Sequence | sensor-assay potency score (higher = more potent)
TTGCAGTATCTGTTGTAGCATA | -0.923
TTAGTAATCGATGACACACTAC | -0.494
TGTTGTAGCATATCTATCCCTT | -0.316
TTCTACTTTGTTTCTCAGCTTG | 0.279
TAATCCACCATCTTCTACCACT | -1.06
TAATCTTTCTTCACTGTTCTTG | 0.0595
TTTCTTGACAATTTTGTGCTTT | 0.803
TAAATTAACTGAACAATTCGGA | 0.661
TTTACTAAGTCTGATTCTCTAC | -0.315
TTAGCCAGCTTAATCCACCATC | 0.0576
TTGTTTCTCAGCTTGTTCCTTC | 0.329
TTAGATTCTCTTCTACACGTTT | -0.587

Biological target: CXCL1
Experiment: as above
Conditions: shRNA

Sequence | sensor-assay potency score (higher = more potent)
TGATTTTCTTAACTATGGGGGA | -0.639
ATGATTTTCTTAACTATGGGGG | -0.365
TTGAGGCAAGCTTTCCGCCCAT | -0.645
TCGATGATTTTCTTAACTATGG | -1.57
TTCACGTTCACACTTTGGATGT | -1.04
